# GALK inh – qHTS Assay for Inhibitors of Human Galactokinase (GALK) | 270,000 compounds, 0.007% hits | Potency, µM (doses to about 57.5 µM), for the others: at the top dose activity change, negative = inhibition, hits mostly inhibitors | Purified GALK, Kinase-Glo residual ATP luminescence; also: potency is read from the fitted curve at half-maximal effect
#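 The enzyme phosphorylates galactose (100 uM) using ATP (35 uM); inhibition is detected as higher residual ATP, quantified by bioluminescence after 1 h reaction at room temperature, pH 8.0.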
# TrxR1 inh – qHTS Assay for Inhibitors of Mammalian Selenoprotein Thioredoxin Reductase 1 (TrxR1): qHTS; Thioredoxin reductase 1, cytoplasmic (Rattus norvegicus), O89049; recombinant rTrxR1, NADPH fluorescence consumption, selenite substrate; Potency, µM (top dose mostly 114 µM), for the others: at the highest dose activity change, negative = inhibition, most hits filed as inhibitors; 390,000 compounds, 1% hits; also: potency is read from the fitted curve at half-maximal effect; nearly all actives have a fitted effect of over 65% in size
# Target sequence (O89049 whole entry, looked up): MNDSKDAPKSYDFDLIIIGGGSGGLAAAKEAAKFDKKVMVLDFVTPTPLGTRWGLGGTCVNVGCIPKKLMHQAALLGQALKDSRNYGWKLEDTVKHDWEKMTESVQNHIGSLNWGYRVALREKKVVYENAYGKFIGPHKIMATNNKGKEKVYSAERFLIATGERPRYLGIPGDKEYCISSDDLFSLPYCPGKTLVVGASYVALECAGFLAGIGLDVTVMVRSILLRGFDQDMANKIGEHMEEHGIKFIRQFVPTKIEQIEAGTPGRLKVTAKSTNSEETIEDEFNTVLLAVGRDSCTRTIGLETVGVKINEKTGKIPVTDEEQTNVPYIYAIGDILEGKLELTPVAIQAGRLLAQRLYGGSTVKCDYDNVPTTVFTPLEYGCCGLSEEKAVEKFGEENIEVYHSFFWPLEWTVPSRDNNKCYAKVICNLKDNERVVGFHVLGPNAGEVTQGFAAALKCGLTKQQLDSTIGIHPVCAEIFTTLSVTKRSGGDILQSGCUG
#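 Rat TrxR1 (90 nM in the dispensed reagent) was pre-reduced with 400 uM NADPH for 5 min at room temperature, then incubated with compound for 15 min. After 400 uM selenite was added, NADPH fluorescence (Ex 340/Em 450 nm) was followed for 8 min.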
# USP1 inh – Inhibitors of USP1/UAF1: Primary Screen. Potency, µM (series often up to 57.1 µM), for inactives: at the top dose activity change, negative = inhibition, most hits filed as inhibitors. AID 743255, 2014. recombinant USP1/UAF1, Ub-Rhodamine cleavage fluorescence. 390,000 compounds, 0.23% hits; also: potency is read from the fitted curve at half-maximal effect; nearly all actives have a fitted effect of over 60% in size
#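 Step one: compound is pinned into 1nM USP1/UAF1 in HEPES pH 7.8 buffer with TCEP. Step two: 15 min room-temperature incubation. Step three: Ub-Rho (150nM final) starts cleavage, tracked by fluorescence over six one-minute reads.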
# FBPA coupling cs – qHTS Assay for Inhibitors of Fructose-1,6-bisphosphate Aldolase from Giardia Lamblia: Coupling assay counterscreen | activity change, negative = inhibition, % at 58.2 µM, hits read low | 290,000 compounds, 0.67% hits | coupling enzyme system counterscreen, AmpLite Red fluorescence | AID 2472, 2010; in the data active = activity change below about -30%
#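 Activity here indicates interference with the coupling reaction, not aldolase inhibition. Compounds at 57.5 uM final met coupling enzymes for 10 min at RT; substrate and AmpLite Red detection followed, with a 525/598 nm fluorescence read after 20 min.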
# TrxR1 substrate – qHTS Assay for Substrates of Mammalian Selenoprotein Thioredoxin Reductase 1 (TrxR1): qHTS. Thioredoxin reductase 1, cytoplasmic (Rattus norvegicus), O89049. purified TrxR1 substrate turnover, NADPH consumption readout. Potency, µM (highest dose often 114 µM), for the others: at the highest dose activity change, negative = substrate turnover. 390,000 compounds, 0.01% hits; also: potency is read from the fitted curve at half-maximal effect; nearly all actives have a fitted effect of over 50% in size
#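 Rat TrxR1, dispensed at 90 nM, was prereduced with 400 uM NADPH (final) for 5 min at ~22 deg C, then incubated with compound 15 min before 400 uM selenite. A first-read NADPH fluorescence drop versus no-compound background flagged substrates.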
# The depositor's hits bear a star; u = inconclusive; x = no result given; ! = a repeat was not active; [ ] = dose if it differs, or a comment. An excerpt weighted towards active compounds, which were near 1.5% of everything screened. Unless noted, calls follow the shape of the dose curve; as a rule, active = well fitted curve in the direction sought with a large enough effect; inconclusive = small, poorly fitted or top-dose-only effect, or another doubt; inactive = no such curve, though single readings can be large; an effect the other way counts as inactive or inconclusive. % is scaled to controls: 0 for no effect and ±100 for the full control effect.
SMILES,GALK inh,TrxR1 inh,USP1 inh,FBPA coupling cs,TrxR1 substrate
O=C1NC(=O)N(c2ccc(Cl)cc2)C(=O)/C1=C\c1ccc(Sc2nc3ccccc3[nH]2)o1,-4%,13µM*,u,-3,8%[57.1 µM]
Nc1c(C(=O)NC2CCCC2)c2nc3ccccc3nc2n1CC1CCCO1 (stereo not drawn),2%,-18%[11.4 µM],28µM*,-46*,11%[11.4 µM]
COC(=O)CC1=C(C(=O)OC)C2(C(=O)Nc3c(C)cccc32)C(C#N)=C(N)O1 (stereo not drawn),-1%,11%,-21%,-38*,-4%[0.457 µM]
CN(N=O)c1cc(O)ccc1O,x,0.75µM*,x,x,3%[57.1 µM]
O=C1NC(=O)N(Cc2ccccc2)C(=O)/C1=C/c1cnc(-c2ccccc2)nc1,-5%,6.3µM*,-23%,0,-2%[57.1 µM]
CC[C@H](C)[C@H](NC(=O)[C@@H](N)Cc1ccc(O)cc1)C(=O)NCC(=O)N[C@@H](CO)C(=O)N[C@@H](CCCN=C(N)N)C(N)=O,x,x,x,-1,x
N#CC(C#N)=C(C#N)c1ccc(Nc2ccccc2)cc1,-3%,7.1µM*,-10%,-25,-1%
Cc1c(C=C2C(=O)NC(=O)NC2=O)c(=O)n(-c2ccccc2)n1C,15%,-2%[57.1 µM],-20%,1,5%[57.1 µM]
CSc1ncc(/C=C2/C(=O)NC(=O)N(C)C2=O)cn1,0%,14µM*,2%,-3,0%
O=C1NC(=O)C(=Cc2c(Cl)cccc2Cl)C(=O)N1,x,13µM*,-10%,x,-3%
O=C1NC(=S)N(c2ccc(F)cc2)C(=O)/C1=C/c1ccco1,-27%,x,x,0,x
CC(C)c1ccc(Cc2cn3cc(-c4cc5ccccc5oc4=O)nc3s2)cc1,x,15%,u,x,17%
Cc1c(C(=O)c2cccc3ccccc23)c2cccc3c2n1[C@@H](CN1CCOCC1)CO3,x,x,x,1,x
Cc1ccsc1/C=C1\C(=O)NC(=S)N(C)C1=O,-2%,32µM*,-26%,3,7%
CCOC(=O)c1c(NS(=O)(=O)c2ccccc2)n(CCCOC)c2nc3ccccc3nc12,-2%,-33%,1.8µM*,-39*,277%
Cc1nc2c(=O)n(C)c(=O)nc-2n(C)n1,u,50µM*,0.032µM*,-2,35µM*
CCCN1CCc2cccc3c2[C@H]1Cc1ccc(O)c(O)c1-3,x,24µM*,-15%,x,u
Cc1cc(=O)oc2c(C)c(OC3CCCCC3=O)ccc12 (stereo not drawn),-2%,u,-9%,-2,67%
Cc1ccc(N2C(=O)NC(=O)/C(=C\c3ccoc3)C2=O)cc1,-2%,-11%[57.1 µM],-31%,3,4%[57.1 µM]
CN1CC[C@@]2(C)c3cc(OC(=O)Nc4ccccc4)ccc3N(C)[C@@H]12,x,u,x,x,-2%[57.1 µM]
NC1CCCC[C@@H]1N (stereo partly drawn),x,x,x,0,x
CN(C)c1c([N+](=O)[O-])cc(N2C(=O)C=CC2=O)cc1[N+](=O)[O-],x,2.8µM*,-20%,x,0%
O=C1NC(=O)N(Cc2ccccc2Cl)C(=O)/C1=C/c1cccs1,0%,u,-28%,2,7%
CCCCCn1c(NC(=O)c2ccco2)c(C(=O)OCC)c2nc3ccccc3nc21,x,u,7.1µM*,-28,58%
Cc1ccc(N2C(=O)NC(=O)/C(=C/c3ccc(OC(=O)c4cccs4)cc3)C2=O)cc1,0%,32µM*,-18%,5,-2%
SMILES,GALK inh,TrxR1 inh,USP1 inh,FBPA coupling cs,TrxR1 substrate
O=[N+]([O-])c1ccc(Cl)c([N+](=O)[O-])c1,x,2.8µM*,-17%,x,1%
COC1=CC(=O)O[C@H](/C=C/c2ccc3c(c2)OCO3)C1,x,x,x,5,x
C=CCN1C(=O)/C(=C/c2ccc3c(c2)CCCN3CCC)C(=O)NC1=S,-4%,10µM*,-6%,-4,0%[57.1 µM]
NC(=O)CF,x,x,x,0,x
CC(C)c1ccc(N2C(=O)NC(=O)/C(=C/c3cnc(-c4ccccc4)nc3)C2=O)cc1,-1%,4µM*,-5%,12,0%
Cn1cccc1/C=C1\C(=O)NC(=O)N(Cc2ccco2)C1=O,-2%,-27%,-16%,-3,-2%
COC(=O)C1C=C2c3cccc4[nH]cc(c34)CC2N(C)C1 (stereo not drawn),-1%,x,x,-34*,x
O=C(/C=C/c1c[nH]c2ccccc12)c1c(O)n(CCc2ccccc2)c(=O)[nH]c1=O,-4%,-4%[57.1 µM],25µM*,0,-4%[57.1 µM]
CC(C)OCCCNC(=O)c1c(N)n(Cc2cccs2)c2nc3ccccc3nc12,1%,39%,-22%,-46*,109%
CCN1CCN(c2ccc([N+](=O)[O-])cc2C=C2C(=O)NC(=O)NC2=O)CC1,-4%,u,-16%,-4,-10%
CC(C)=CCCN1CCC(NC(=O)C(O)(c2ccccc2)C2CCCC2)CC1 (stereo not drawn),x,x,x,0,x
CCc1ccc(C(=O)NN(C(=O)c2cc(C)cc(C)c2)C(C)(C)C)cc1,x,x,x,0,x
CCCc1cc(=O)oc2c3c(cc(OCC(=O)N4CCC[C@H]4C(=O)O)c12)OC(C)(C)CC3,x,u,-22%,7,583%
CC(C)CNC(=O)c1c(N)n(Cc2ccco2)c2nc3ccccc3nc12,-2%,-26%[57.1 µM],-21%,-3,49%[57.1 µM]
CCCCNC(=O)c1c(N)n(CCCOC)c2nc3ccccc3nc12,-5%,13%[57.1 µM],11µM*,-39*,108%[57.1 µM]
C=C1C(=O)[C@@]23C[C@H]4[C@@H]5[C@@]6(C)CCC[C@@]57[C@@H]2[C@@H](O)[C@@H]1C[C@H]3[C@H]7N4C6,x,22µM*,15%,x,1%
CN1C(=O)/C(=C\c2ccc(N3CCCCCC3)cc2)C(=O)NC1=S,7%,20µM*,-7%,2,-2%
CN(C)c1ccc(C2CC(c3c(O)n(C4CCCCC4)c(=O)[nH]c3=O)=Nc3ccccc3S2)cc1 (stereo not drawn),x,13%,u,x,2%
COc1ccc2c(c1O)-c1cccc3c1C(C2)N(C)CC3 (stereo not drawn),x,18%,x,x,x
CCOC(=O)c1c(/N=C/c2c(O)n(-c3ccccc3F)c(=S)[nH]c2=O)sc2c1CCCC2,-1%,u,-8%,-49*,-9%
CC(=O)N1CCCc2cc(S(=O)(=O)N3CCCC(C(=O)N4CCN(c5ccccc5F)CC4)C3)ccc21 (stereo not drawn),x,8%[57.1 µM],u,x,-1%[57.1 µM]
Cc1cc(N2CCCC2)ccc1C=C(C#N)C#N,-2%,15%[11.4 µM],-23%,-2,5%[11.4 µM]

# Bioassay records: PubChem, National Center for Advancing Translational Sciences (NCATS)
